Laboratory results as given in PubChem BioAssay AID1781 (National Center for Advancing Translational Sciences (NCATS), 2009).
Results filed as inconclusive are left out. Calls of active or inactive are those of the source. Calls come from the whole dose curve; as a rule, active = well fitted curve in the direction sought with a large enough effect; inconclusive = small, poorly fitted or top-dose-only effect, or effect the other way, or another doubt; inactive = no such curve, though single readings can be large or run the other way.

Target: Pyruvate kinase PKLR (Homo sapiens) (UniProt P30613)
Assay: Confirmation Concentration-Response Assay for Activators of Human Liver Pyruvate Kinase
Conditions: purified hPK-L, Kinase-Glo ATP luminescence, 1 h; series mostly up to 57.5 µM
Text: Confirmatory assay NIH Chemical Genomics Center [NCGC] Matthew G. Vander Heiden, M.D., Ph.D. [Harvard Medical School, 77 Avenue Louis Pasteur, Boston, MA 02115] NCGC Assay Overview: Human pyruvate kinase liver (hPK-L) enzyme was supplied as a highly purified (>95% pure) preparation from Harvard Medical School and assayed for its ability to generate ATP from ADP using phosphoenolpyruvate (PEP) as a substrate. ATP generation was detected in a coupled reaction by luciferase-mediated luminescence, an ATP-dependent process. Pyruvate kinase substrates, PEP and ADP, were present in the assay at Km and approximately 10-fold below Km respectively. The enzyme was assayed at an intermediate level of activity to screen for both inhibitors and activators.
NCGC Assay Protocol Summary for L-isoform: Three uL of substrate mix (at r.t.) in assay buffer (50 mM Imidazole pH7.2, 50 mM KCl, 7 mM MgCl2, 0.01% Tween 20, 0.05% BSA) was dispensed into white solid bottom 1,536 well microtiter plates so that the final concentrations of substrates in the assay were 0.1 mM ADP and 0.5 mM PEP. 23 nL of compound were delivered by a pin tool and 1 uL of enzyme mix (final concentration of 0.1 nM) in assay buffer (4 degree Celsius) was added. Plates were incubated at room temperature for 1 hour. Two uL of detection mix (Kinase-Glo, Promega; at 4 degree Celsius protected from light) was added and luminescence read by a ViewLux (Perkin Elmer) at 1 second exposure/plate. Data were normalized to the uninhibited (row 31). Additionally, a no enzyme and 5-fold enzyme control was dispensed in row 32, split equally between the two conditions.

Chain of Pyruvate kinase PKLR (Homo sapiens) (P30613 whole entry, looked up): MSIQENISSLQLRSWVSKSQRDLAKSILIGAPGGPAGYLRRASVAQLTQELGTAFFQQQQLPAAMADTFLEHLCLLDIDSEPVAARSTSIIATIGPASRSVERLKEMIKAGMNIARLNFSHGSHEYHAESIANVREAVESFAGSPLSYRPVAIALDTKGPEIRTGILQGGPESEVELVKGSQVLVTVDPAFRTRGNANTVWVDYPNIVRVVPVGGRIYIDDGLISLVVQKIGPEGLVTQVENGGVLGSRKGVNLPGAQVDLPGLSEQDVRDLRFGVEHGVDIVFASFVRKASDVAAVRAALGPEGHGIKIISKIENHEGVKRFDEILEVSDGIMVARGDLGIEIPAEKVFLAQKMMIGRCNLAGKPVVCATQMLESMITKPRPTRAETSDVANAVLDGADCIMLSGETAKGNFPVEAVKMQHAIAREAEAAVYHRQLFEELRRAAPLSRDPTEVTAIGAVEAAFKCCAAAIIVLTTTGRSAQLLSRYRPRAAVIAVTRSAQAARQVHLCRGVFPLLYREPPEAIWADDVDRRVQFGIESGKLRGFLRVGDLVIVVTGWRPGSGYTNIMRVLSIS

Structure (SMILES) | outcome
C[C@@H]1CN(S(=O)(=O)c2ccc3c(c2)OCCO3)CCN1S(=O)(=O)c1c(F)cccc1F | inactive
Cn1ccc2cc(S(=O)(=O)N3CCN(S(=O)(=O)c4c(F)cccc4F)CC3)ccc21 | inactive
Cc1cc2c(s1)c1cnn(Cc3ccccc3Cl)c(=O)c1n2C | inactive
N#Cc1ccc(S(=O)(=O)N2CCN(S(=O)(=O)c3ccc4c(c3)OCCO4)CC2)cc1 | inactive
Cn1c2cc(C=O)sc2c2cnn(Cc3ccccc3F)c(=O)c21 | inactive
Cn1c2cc(B(O)O)sc2c2cnn(Cc3ccccc3F)c(=O)c21 | inactive
O=S(=O)(NC1CCN(S(=O)(=O)c2ccc3c(c2)OCCO3)C1)c1c(F)cccc1F (stereo not given) | inactive
Cc1cc2c(s1)c1cnn(Cc3ccc(F)c(F)c3F)c(=O)c1n2C | inactive
O=S(=O)(c1ccc2c(c1)OCCO2)N1CCN(S(=O)(=O)c2cccc[n+]2[O-])CC1 | inactive
Cc1cc2c(s1)c1cnn(Cc3c(F)cccc3F)c(=O)c1n2C | inactive
O=S(=O)(c1ccc2c(c1)OCCO2)N1CCN(S(=O)(=O)c2ccc3c(c2)OCCO3)CC1 | inactive
Cc1cc2c(s1)c1cnn(Cc3ccc(S(C)(=O)=O)cc3)c(=O)c1n2C | inactive
COc1cc2c(s1)c1cnn(Cc3ccccc3F)c(=O)c1n2C | inactive
O=C(CN1C(=O)N/C(=C\c2cccn2-c2cccc(C(=O)O)c2)C1=O)Nc1ccccc1F | inactive
CN1CCOc2ccc(S(=O)(=O)N3CCN(S(=O)(=O)c4c(F)cccc4F)CC3)cc21 | inactive
Cn1c2ccsc2c2cnn(Cc3ccccc3F)c(=O)c21 | inactive
Cc1ccc(Cn2ncc3c4sc(C)cc4n(C)c3c2=O)cc1 | inactive
Cc1cc2c(s1)c1cnn(Cc3c(F)cccc3Cl)c(=O)c1n2C | inactive
O=S(=O)(c1ccc2c(c1)OCCCO2)N1CCN(S(=O)(=O)c2c(F)cccc2F)CC1 | inactive
Cc1cc2c(s1)c1cnn(Cc3cc(C(F)(F)F)cc(Cl)c3F)c(=O)c1n2C | inactive

Structure (SMILES) | outcome
Cc1cc2c(s1)c1cnn(Cc3ccccc3F)c(=O)c1n2C | inactive
COc1ccc(Cn2ncc3c4sc(C)cc4n(C)c3c2=O)cc1 | inactive
Cc1cc2c(s1)c1cnn(Cc3cccc(F)c3F)c(=O)c1n2C | inactive
O=C(c1ccc2c(c1)OCCO2)N1CCN(S(=O)(=O)c2c(F)cccc2F)CC1 | inactive
O=S(=O)(c1ccc2c(c1)OCO2)N1CCN(S(=O)(=O)c2c(F)cccc2F)CC1 | inactive
O=S(=O)(NCCCCCNS(=O)(=O)c1c(F)cccc1F)c1ccc2c(c1)OCCO2 | inactive
Cc1cc2c(s1)c1cnn(Cc3cccc(Cl)c3)c(=O)c1n2C | inactive
Cc1cc2c(s1)c1c(C)nn(Cc3ccccc3F)c(=O)c1n2C | inactive
Cn1c2cc(C#N)sc2c2cnn(Cc3ccccc3F)c(=O)c21 | inactive
Cc1cc2c(s1)c1cnn(Cc3cccc(Cn4ncc5c6sc(C)cc6n(C)c5c4=O)c3F)c(=O)c1n2C | inactive
COc1cc(F)c(S(=O)(=O)N2CCN(S(=O)(=O)c3ccc4c(c3)OCCO4)CC2)c(F)c1 | inactive
Cc1ccc(Cn2ncc3c4sc(C)cc4n(C)c3c2=O)c(C)c1 | inactive
CC1(C)CCc2cc(S(=O)(=O)N3CCN(S(=O)(=O)c4c(F)cccc4F)CC3)ccc2O1 | inactive
Cc1cc2c(s1)c1cnn(Cc3c(F)c(F)cc(F)c3F)c(=O)c1n2C | inactive
COc1ccc(S(=O)(=O)N2CCN(S(=O)(=O)c3c(F)cccc3F)CC2)cc1 | inactive
CCn1c2cc(C)sc2c2cnn(Cc3ccccc3F)c(=O)c21 | inactive
Cn1c2cc(S(C)=O)sc2c2cnn(Cc3ccccc3F)c(=O)c21 (stereo not given) | inactive
COc1ccc(S(=O)(=O)N2CCN(S(=O)(=O)c3ccc(OC)cc3)CC2)cc1 | inactive
COc1ccc(Cn2ncc3c4sc(C)cc4n(C)c3c2=O)cc1F | inactive
Cn1c2cc([N+](=O)[O-])sc2c2cnn(Cc3ccccc3F)c(=O)c21 | inactive
